# Measured values reported in PubChem BioAssay (NCATS).
# Active and inactive are the calls of the source. Calls come from the whole dose curve; as a rule, active = well fitted inhibition curve with a large enough effect; inconclusive = small, poorly fitted or top-dose-only effect; inactive = no such curve, though single readings can be large or run the other way.
# Experiment: qHTS assay for measurement of the activity of small molecule inhibitors on Zika virus induced Caspase-3 activity in human astrocytoma cells (AID 1224859)
# Conditions: SNB-19 ZIKV-induced caspase-3/7, luminescence, 6 h; series mostly up to 45.7 µM
# Procedure, shortened: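 Readout is luminescence from Caspase-Glo 3/7 added after a 6 h ZIKV infection (2 FFU/cell) of compound-pretreated (1 h) SNB-19 cells; data expressed as % inhibition versus uninfected and infected wells.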
row,Structure (SMILES),outcome
1,COP(=S)(OC)Oc1ccc(S(N)(=O)=O)cc1,inactive
2,CCOC(=O)C(c1c(O)c2ccccc2oc1=O)c1c(O)c2ccccc2oc1=O,inactive
3,Oc1ccc([C@H]2CNCc3c2ccc(O)c3O)cc1O,inactive
4,O=C(N[C@H]1N=C(c2ccccc2F)c2cccc3c2N(CC3)C1=O)c1cc2ccccc2[nH]1,inactive
5,CC1N=C(N)OC1c1ccccc1 (configuration not stated),inactive
6,ClCCCN1CCN(c2cccc(Cl)c2)CC1,inactive
7,CCCN(CCC)CCc1c[nH]c2ccccc12,inactive
8,CN1C(=O)CN=C(c2ccccc2)c2cc(Cl)ccc21,inactive
9,Cc1nc2ccccc2c(=O)n1-c1ccccc1Cl,inactive
10,O=C(CCCCl)c1ccc(F)cc1,inactive
11,O=C(CBr)Nc1ccc(Cl)cc1C(=O)c1ccccc1F,inactive
12,C=CC[C@]1(O)CC[C@H]2[C@@H]3CCC4=CC(=O)CCC4=C3C=C[C@@]21C,inactive
13,CC[C@H]1C[C@@H]2C[C@H]3c4[nH]c5ccc(OC)cc5c4CCN(C2)[C@@H]13,inactive
14,CCCOC(=O)Cc1ccc(OCC(=O)N(CC)CC)c(OC)c1,inactive
15,Cc1nnc2n1-c1sc(CCc3ccc(CC(C)C)cc3)cc1C(c1ccccc1Cl)=NC2C (configuration not stated),inactive
16,CCOC(=O)c1ncn2c1CN(C)C(=O)c1c(I)cccc1-2,inactive

row,Structure (SMILES),outcome
1,Nc1ccccc1C(=O)OCC(O)CO (configuration not stated),inactive
2,O=C(O)CCCCCCNC1c2ccccc2CCc2ccccc21,inactive
3,CCC(=O)OC1(c2ccccc2)CCN(C)CC1,inactive
4,CC[C@H]1C[C@H]2[C@@H]3CCC4=CC(=O)CC[C@@H]4[C@H]3CC[C@]2(C)[C@H]1O,inactive
5,CC#C[C@]1(O)CC[C@H]2[C@@H]3C[C@H](C)C4=CC(=O)CC[C@]4(C)[C@H]3CC[C@@]21C,inactive
6,CC[C@H](O)C(C[C@H](C)N(C)C)(c1ccccc1)c1ccccc1,inactive
7,C1CN2CCC1CC2,inactive
8,NC1(c2ccccc2)CCCCC1,inactive
9,CC(C)=CCN1CC[C@@]2(C)c3cc(O)ccc3C[C@@H]1[C@@H]2C,inactive
10,CCOP(=S)(OCC)O/N=C(\C#N)c1ccccc1,inactive
11,CC(Cc1ccc2c(c1)OCO2)NO (configuration not stated),inactive
12,CN(C)CCc1c[nH]c2ccc(O)cc12,inactive
13,c1ccc2c(c1)Sc1ccccc1N2CC1CN2CCC1CC2 (configuration not stated),inactive
14,CCCCC1C(=O)NC(=O)N(C2CCCCC2)C1=O (configuration not stated),inactive
15,CCOC(=O)C1(c2ccccc2)CCN(CCc2ccc(N)cc2)CC1,inactive
16,O=C(N[C@@H]1N=C(c2ccccc2F)c2cccc3c2N(CC3)C1=O)c1cc2ccccc2[nH]1,inactive
